From PubChem BioAssay (Tox21)
Inconclusive results are not listed. Calls of active or inactive are those of the source. The call rests on the fitted dose curve; in most records, active means well fitted curve in the direction sought with a large enough effect in the repeat runs; inconclusive means weak or mixed curves; inactive means no such curve, though single readings can be large; an effect the other way counts as inactive or inconclusive.

molecular target: Androgen receptor (Homo sapiens) (UniProt P10275); assay: qHTS assay to identify small molecule agonists of the androgen receptor (AR) signaling pathway using the MDA cell line (AID 743040; further: nearly all actives have a fitted effect of over 20% in size); details: MDA-kb2 AR-luc cells, MMTV luciferase, 16 h; series mostly up to 70.3 µM; activity change: at the top concentration
Procedure, shortened: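 Cells plated, 5 h at 37C/0% CO2; compound or DMSO pinned; 16 h at 37C; ONE-Glo added; luminescence measured after 30 min at room temperature. Reporter line: MDA-kb2 with MMTV-luciferase responsive to AR and GR.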
On the % scale 0 is the no-effect control and ±100 the full control effect.

Androgen receptor (Homo sapiens), sequence (P10275 whole entry, looked up): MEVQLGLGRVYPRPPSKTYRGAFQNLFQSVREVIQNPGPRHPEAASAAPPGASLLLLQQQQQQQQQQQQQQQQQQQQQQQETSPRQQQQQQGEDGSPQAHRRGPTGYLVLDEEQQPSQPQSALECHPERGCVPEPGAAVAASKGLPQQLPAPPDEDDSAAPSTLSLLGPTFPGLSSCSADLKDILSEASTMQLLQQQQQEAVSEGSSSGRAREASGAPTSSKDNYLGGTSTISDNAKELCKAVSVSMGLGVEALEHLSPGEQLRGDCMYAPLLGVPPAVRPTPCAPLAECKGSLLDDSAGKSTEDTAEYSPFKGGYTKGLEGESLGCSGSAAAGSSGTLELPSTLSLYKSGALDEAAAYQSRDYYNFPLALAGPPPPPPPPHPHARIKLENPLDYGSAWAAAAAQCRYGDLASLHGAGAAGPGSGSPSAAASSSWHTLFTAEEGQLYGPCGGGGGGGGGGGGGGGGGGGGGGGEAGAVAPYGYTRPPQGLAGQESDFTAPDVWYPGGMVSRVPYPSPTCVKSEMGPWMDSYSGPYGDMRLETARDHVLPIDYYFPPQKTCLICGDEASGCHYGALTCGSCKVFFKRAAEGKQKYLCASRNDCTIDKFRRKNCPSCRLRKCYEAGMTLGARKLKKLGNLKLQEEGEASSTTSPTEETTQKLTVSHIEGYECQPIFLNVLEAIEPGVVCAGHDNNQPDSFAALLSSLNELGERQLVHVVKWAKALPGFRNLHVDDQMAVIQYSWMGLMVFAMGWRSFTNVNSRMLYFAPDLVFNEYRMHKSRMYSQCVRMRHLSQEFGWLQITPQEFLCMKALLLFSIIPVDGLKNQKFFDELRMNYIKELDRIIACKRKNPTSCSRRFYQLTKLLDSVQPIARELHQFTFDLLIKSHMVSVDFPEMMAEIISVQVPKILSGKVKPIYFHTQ

SMILES | activity change
CO/N=C(\C(=O)N[C@@H]1C(=O)N2C(C(=O)O)=C(CSc3cnns3)CS[C@H]12)c1csc(N)n1 | -0.132% (inactive)
O=C1c2ccccc2C(=O)C1c1ccc(F)cc1 | 2.14% (inactive)
CCN(CC)CCn1c(=O)c(Cc2ccc(OC)cc2)nc2ccccc21 | 1.06% (inactive)
O=P(O)(O)CP(=O)(O)O | -0.0473% (inactive)
N[C@@H](Cc1cnc[nH]1)C(=O)O | -2.03% (inactive)

system: not listed separately; assay: qHTS assay to identify small molecule antagonists of the androgen receptor (AR) signaling pathway using the MDA cell line - cell viability counter screen (AID 743041; further: nearly all actives have a fitted effect of over 45% in size); details: MDA-kb2 viability, CellTiter-Fluor, 16 h, cells co-treated with R1881 androgen agonist; series mostly up to 70.3 µM; viability change, negative = cytotoxic: at the top concentration
Procedure, shortened: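 Cells were plated at 3,000 per well and left 5 h. Compounds in DMSO were then pinned in, followed by R1881. After 16 h at 37C, CellTiter-Fluor fluorescence gave viability.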

SMILES | viability change, negative = cytotoxic | Potency
CCCOC(=O)c1ccccc1O | -16.9% (inactive) | 
CO/N=C(\C(=O)N[C@@H]1C(=O)N2C(C(=O)O)=C(CSc3cnns3)CS[C@H]12)c1csc(N)n1 | -5.43% (inactive) | 
COC1=C(OC)C(=O)C(C/C=C(\C)CC/C=C(\C)CC/C=C(\C)CC/C=C(\C)CC/C=C(\C)CC/C=C(\C)CC/C=C(\C)CC/C=C(\C)CC/C=C(\C)CCC=C(C)C)=C(C)C1=O |  | inactive
C=C(Nc1ccc(OCC)cc1)Nc1ccc(OCC)cc1 |  | inactive
N[C@H](CO)C(=O)O | 0.734% (inactive) | 
CCCCCCCCCCCCCC(=O)OCC(COP(=O)([O-])OCC[N+](C)(C)C)OC(=O)CCCCCCCCCCCCC (stereo unspecified) | 2.48% (inactive) | 
CC(C)(C)c1ccc2c(S(=O)(=O)O)c(C(C)(C)C)ccc2c1 |  | inactive
CCCCCN=C(N)N/N=C/c1c[nH]c2ccc(OC)cc12 | -1.71% (inactive) | 
O=C1c2ccccc2C(=O)C1c1ccc(F)cc1 | 6.26% (inactive) | 
CCN(CC)CCn1c(=O)c(Cc2ccc(OC)cc2)nc2ccccc21 | -1.33% (inactive) | 
CC[C@H]1OC(=O)C[C@@H](O)[C@H](C)[C@@H](O[C@@H]2O[C@H](C)[C@@H](O[C@H]3C[C@@](C)(O)[C@@H](O)[C@H](C)O3)[C@H](N(C)C)[C@H]2O)[C@@H](CC=O)C[C@@H](C)C(=O)/C=C/C(C)=C/[C@@H]1CO[C@@H]1O[C@H](C)[C@@H](O)[C@@H](OC)[C@H]1OC |  | inactive
N#Cc1c(N(CC(=O)O)CC(=O)O)sc(C(=O)O)c1CC(=O)O | -4.83% (inactive) | 
CC(=O)Oc1cc(C(F)(F)F)ccc1C(=O)O | 7.81% [at 32.5 µM] (inactive) | 
O=P(O)(O)CP(=O)(O)O | 2.76% (inactive) | 
O=C1CC[C@@H](C(=O)N[C@H]2C[C@@H]2c2ccccc2)N1 | 13.5% (inactive) | 
CO[C@H]1C[C@H](O[C@H]2[C@H](C)[C@@H](O[C@@H]3O[C@H](C)C[C@H](N(C)C)[C@H]3O)[C@@H](C)C[C@]3(CO3)C(=O)[C@H](C)[C@@H](O)[C@@H](C)[C@@H](C)OC(=O)[C@@H]2C)O[C@@H](C)[C@@H]1O | 6.18% [at 32.5 µM] (inactive) | 

SMILES | viability change, negative = cytotoxic | Potency
O=C(O)c1cc(O)c2c(c1)[C@H]([C@H]1c3cc(C(=O)O)cc(O)c3C(=O)c3c(O[C@@H]4O[C@H](CO)[C@@H](O)[C@H](O)[C@H]4O)cccc31)c1cccc(O[C@@H]3O[C@H](CO)[C@@H](O)[C@H](O)[C@H]3O)c1C2=O | -4.7% (inactive) | 
CCOc1ccc(NC(=S)Nc2ccc(OCC)cc2)cc1 | -1.14% (inactive) | 
Oc1ccc(Cl)cc1C1CCCC1 | -9.78% (inactive) | 
CNC(=O)C[C@@H](N)C(=O)N[C@@H](C(=O)N[C@@H]1C(=O)N2[C@@H]1SC(C)(C)[C@@H]2C(=O)O)c1ccc(O)cc1 | 6.89% (inactive) | 
N[C@@H](Cc1cnc[nH]1)C(=O)O | -2.52% (inactive) | 
NS(=O)(=O)c1cc(Cl)c(Cl)c(S(N)(=O)=O)c1 | 4.35% [at 32.5 µM] (inactive) | 
COC(=O)C(CN)c1c[nH]c2ccc(OC)cc12 (stereo unspecified) | 0.871% (inactive) | 
C=C1C(=C/C=C2\CCC[C@]3(C)[C@@H]([C@H](C)CCCC(C)C)CC[C@@H]23)C[C@@H](O)C[C@@H]1O | -1.65% (inactive) | 
CN[C@H](CC(C)C)C(=O)N[C@H]1C(=O)N[C@@H](CC(N)=O)C(=O)N[C@H]2C(=O)N[C@H]3C(=O)N[C@H](C(=O)N[C@@H](C(=O)O)c4cc(O)cc(O)c4-c4cc3ccc4O)[C@H](O)c3ccc(c(Cl)c3)Oc3cc2cc(c3O[C@@H]2O[C@H](CO)[C@@H](O)[C@H](O)[C@H]2O[C@H]2C[C@](C)(N)C(O)[C@H](C)O2)Oc2ccc(cc2Cl)[C@H]1O (stereo partly specified) |  | inactive
O=C1c2c(O)cccc2[C@H]([C@@H]2O[C@H](CO)[C@@H](O)[C@H](O)[C@H]2O)c2cc(CO)cc(O)c21 | -10.1% (inactive) | 
Nc1nc(NC2CC2)c2ncn([C@@H]3C=C[C@@H](CO)C3)c2n1 | 0.682% (inactive) | 
Cc1ccc(C(C)(C)c2ccc(C)cc2)cc1 | 0.168% (inactive) | 
Cc1cccc(C)c1NC(=O)C1CCCCN1C (stereo unspecified) | 1.64% (inactive) | 
CC(=NCc1ccccc1)c1ccccc1O | 9.51% (inactive) | 
CC(=O)OCC(=O)[C@@]1(O)CC[C@H]2[C@@H]3C[C@H](C)C4=CC(=O)C=C[C@]4(C)[C@H]3[C@@H](O)C[C@@]21C | 18.7% (inactive) | 
